# Assay outcomes: PubChem BioAssay, National Center for Advancing Translational Sciences (NCATS)
# SW480 rereplic – A quantitative high throughput screen for small molecules that induce DNA re-replication in SW480 colon adenocarcinoma cells. SW480 DNA re-replication, Hoechst DNA content imaging, 48 h. Potency, µM (series often up to 46.1 µM), inactives show at the highest dose re-replication activation, most hits filed as activators. 340,000 tested, 1.8% active. AID 624297, 2012; further: % of control where 0% means no effect; nearly all actives have a fitted effect of over 55% in size
#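 Per well, 250 cells were exposed to pinned compound for 48 hr. Nuclear DNA was visualised with Hoechst (40 min, 37 C) and total object intensity recorded by fluorescence scanning.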
# VP16 counter – VP16 counterscreen qHTS for inhibitors of ROR gamma transcriptional activity; Potency, µM (series often up to 53.6 µM), without a hit: at the highest dose activity, negative = inhibition, usual class: inhibitors; 310,000 tested, 3.5% active; Drosophila S2 Gal4-VP16 UAS-luciferase, luminescence, 20 h;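 further: Gal4-VP16 expression switched on by copper sulfate through the metallothionein promoter; on the % scale 0 is the no-effect control and ±100 the full control effect; nearly all actives have a fitted effect of over 50% in size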
# RORg inh – qHTS for inhibitors of ROR gamma transcriptional activity | Nuclear receptor ROR-gamma (Mus musculus), P51450 | Drosophila S2 Gal4-RORgamma UAS-luciferase reporter, 20 h | Potency, µM (titrated, usually from 53.6 µM), inactives show top-dose activity change, negative = inhibition, actives largely listed as inhibitors | 310,000 tested, 5.4% active; further: on the % scale 0 is the no-effect control and ±100 the full control effect; nearly all actives have a fitted effect of over 60% in size
# Target sequence (P51450 whole entry, looked up, the tested form may be a part): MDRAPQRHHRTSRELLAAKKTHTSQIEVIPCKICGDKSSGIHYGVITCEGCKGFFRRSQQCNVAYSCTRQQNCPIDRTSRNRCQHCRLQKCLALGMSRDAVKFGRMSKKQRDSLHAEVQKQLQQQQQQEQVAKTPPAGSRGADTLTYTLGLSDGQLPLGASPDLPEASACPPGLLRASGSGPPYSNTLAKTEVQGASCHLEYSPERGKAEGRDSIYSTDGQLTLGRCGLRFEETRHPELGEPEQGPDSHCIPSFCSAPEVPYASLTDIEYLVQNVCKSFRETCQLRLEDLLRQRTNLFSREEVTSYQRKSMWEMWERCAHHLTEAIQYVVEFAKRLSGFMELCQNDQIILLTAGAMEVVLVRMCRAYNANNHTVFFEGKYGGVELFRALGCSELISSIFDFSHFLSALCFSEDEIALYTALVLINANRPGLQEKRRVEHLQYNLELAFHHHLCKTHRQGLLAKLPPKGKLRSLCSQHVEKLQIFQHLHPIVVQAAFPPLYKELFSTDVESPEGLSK
#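 A Gal4/UAS one-hybrid system in insect cells: metallothionein-promoter Gal4–ROR gamma fusion plus Photinus luciferase reporter. Copper sulfate 700 uM final, 20 hr ambient incubation, luminescent detection after 10 min with reagent.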
# MCF10A rerep – A quantitative high throughput screen for small molecules that induce DNA re-replication in MCF 10a normal breast cells; MCF 10A DNA re-replication, Hoechst nuclear intensity, 48 h; Potency, µM (series often up to 46.1 µM), inactives show at the highest dose activity, positive = re-replication, hits mostly activators; 350,000 tested, 2.9% active; AID 624296, 2012; further: % of control where 0% means no effect; nearly all actives have a fitted effect of over 50% in size
# ELG1 DNA repair – qHTS screen for small molecules that inhibit ELG1-dependent DNA repair in human embryonic kidney (HEK293T) cells expressing luciferase-tagged ELG1; HEK293T ELG1-luciferase reporter, luminescence, 16 h; DNA damage induced by 5-fluorouridine; Potency, µM (highest dose often 46.1 µM), for the others: top-dose activity change, negative = inhibition, usual class: inhibitors; 330,000 tested, 2.3% active; AID 504467, 2011; further: on the % scale 0 is the no-effect control and ±100 the full control effect; nearly all actives have a fitted effect of over 55% in size
#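 Quantitative HTS, concentration-response format. 2,000 cells/well co-treated with 5-fluorouridine and compound, 16 hr in 5% CO2 at 37 °C; ONE-Glo luminescence read after 30 min.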
# An asterisk follows results filed as active; ? = inconclusive; . = not tested or not shown; [ ] = dose if it differs, or a comment. Hits are enriched below; roughly 10% of the tested compounds scored in any of these assays. The call rests on the fitted dose curve; in most records, active means well fitted curve in the direction sought with a large enough effect; inconclusive means small, poorly fitted or top-dose-only effect, or another doubt; inactive means no such curve, though single readings can be large; an effect the other way counts as inactive or inconclusive. Potency means the concentration at half of the fitted maximal effect.
SMILES,SW480 rereplic,VP16 counter,RORg inh,MCF10A rerep,ELG1 DNA repair
COc1ccc2cc(C(=O)/C=C/c3cc(OC)c(O)c(OC)c3)ccc2c1,?,?,?,9.2µM*,-13%
O=C(COC(=O)CC12CC3CC(CC(C3)C1)C2)Nc1cccnc1Cl,9%,11%,-18%,3%,?
Cc1csc(NC(=O)CSc2nc(C(C)C)nc3ccccc23)n1,26%,-3%,32%,18µM*,-6%
Cc1cccc(COc2ccc(/C=N/NC(=O)c3nnn(-c4nonc4N)c3COc3ccc(F)cc3)cc2)c1,?,-5%,0%,15µM*,?
Cc1noc(C)c1-c1ccc2ncnc(NCc3ccccc3F)c2c1,.,11µM*,-9%,.,.
CN1/C(=C\C(=O)c2ccco2)C(C)(C)c2ccccc21,23µM*,10µM*,?,?,?
O=C1CC2(CCCC2)CC(=O)N1c1ccccc1,0%,6%[10 µM],-26%,2%,-22%
Cc1csc(NC(=O)C2CCCCC2)n1,-53%,-1%,28%[1.91 µM],?,?
CC(=O)c1ccc2oc3ccccc3c(=O)c2c1,1%[9.22 µM],-5%,7%,-4%,?
Cc1ccccc1N=Cc1cccc(O)c1O,6.5µM*,-6%,-30%,?,-16%
C=CCNC(=S)Nc1cc(C)ccn1,?,4µM*,1µM*,-48%,-19%
CN(C)c1nc(-c2ccoc2)nc2ccccc12,.,-3%,18%,.,.
Cc1ccc2cc3c(nc2c1)N(Cc1ccco1)CC3,-1%,23%,0%,8%,18%
Cc1cc(C)cc(OCC(=O)N/N=C/c2ccc([N+](=O)[O-])o2)c1,?,?,8.9µM*,?,?
Oc1c(Br)cc(Br)cc1C=Nc1ccc2c(c1)OCO2,8%,?,18µM*,?,-2%
O=C(NCCC1CCCCN1S(=O)(=O)c1ccccc1)C(=O)NCc1ccco1 (centres undefined),-1%,.,.,5%,-3%
CCN(CCO)C1CC(=O)N(c2ccccc2C)C1=O (centres undefined),?,3.5µM*,4µM*,?,-12%
COc1ccc(Nc2nnc(SCC(=O)NC3CCS(=O)(=O)C3)s2)cc1 (centres undefined),-86%,.,.,16%,?
Cc1ccc(Nc2nc(-c3c(C)nc4ncccn34)cs2)cc1,0.058µM*,-6%,?,?,5%
COc1cccc(CS(=O)(=O)c2nnnn2-c2ccc(F)cc2Br)c1,.,5%,-1%,.,.
O=c1c2ccccc2[nH]c(=S)n1CCCN1CCN(c2ccccc2)CC1,?,10µM*,7.9µM*,0%,1%
CCOC(=O)C1=C(NC(=S)NC(=O)c2ccccc2)c2ccccc2CC1C(C)C (centres undefined),?,3%[0.365 µM],4µM*,?,-2%
Clc1ccc(CCNc2ncnc3nc[nH]c23)cc1,0%,11µM*,-22%,-3%,?
O=C(Nc1nc2c(s1)CN(Cc1ccccc1)CC2)C1CCC1,-4%,11%,-5%,0%,?
c1ccc(CCNc2ncnc3c2cnn3-c2ccccc2)cc1,18µM*,?,?,?,?
SMILES,SW480 rereplic,VP16 counter,RORg inh,MCF10A rerep,ELG1 DNA repair
Cc1cccc(NC(=S)NN(Cc2ccccc2)c2ccccc2)c1C,-1%[9.22 µM],3.5µM*,3.5µM*,23%,-27%
Cc1ccc(NC(=O)C2=C(C(=O)O)CCCC2)cc1F,-2%,10%,-1%,-9%,20%
CS(=O)(=O)N(CCC#N)Cc1ccc(/C=C2\C(=O)Nc3ccccc32)o1,-3%,2%,-3%,1%,7.3µM*
CNC(=S)N1N=C(c2ccc(C)cc2)CC1c1ccc(Cl)cc1 (centres undefined),1%,-2%,13µM*,15%,16µM*
CCOC(=O)/C=C(\C)Sc1cc(O)c2ccccc2c1O,17%,?,11µM*,?,?
COC(=O)[C@@]1(Cc2ccccc2)[C@@H]2C(=CC(=O)[C@H]2CC(=O)C(=O)N(C)C)CN1C(=O)c1ccccc1,?,?,?,26µM*,7.3µM*
N#Cc1ccc2c(c1)C[C@]1(c3ccsc3)Oc3c(c(=O)oc4ccccc34)C2O1,.,-4%[10 µM],?,.,.
Cc1ccn2c(=O)c(NC(=O)c3ccc(Br)o3)c(C)nc2c1,-7%,.,.,-1%,14%
CCOCCCNC(=S)NCCc1ccccc1,3%,13µM*,11µM*,0%,?
CCc1ccc(OCC(=O)Nc2ccc(S(=O)(=O)N3CCCC3)cc2)c(Br)c1,1%,-7%,-29%,13%,3%
COc1ccccc1NC(=S)NNC(=O)c1ccc(Cl)cc1Cl,-6%,?,13µM*,?,?
CCCCC1CCC(c2nc(-c3ccccn3)no2)CC1 (centres undefined),0%,13µM*,?,?,?
CCn1c(SC(C)C(=O)O)nc2sc3c(c2c1=O)CCC3 (centres undefined),-3%,7.1µM*,5.6µM*,8%,10%
CCCCCCCC(=O)NN=C1CCN(Cc2ccccc2)CC1,7%,3%,1%,9%,6%
C=CCC1Cc2c(Br)cccc2C(CC=C)N1 (centres undefined),-24%,-14%,-24%,0.92µM*,-8%
CC(=O)Nc1ccc(/C=N/NC(=O)CNC(=O)c2ccccc2)cc1,-1%,2%,3%,-1%,6%
CCOC(=O)c1cccc(OC(=O)CCNC(=O)c2ccc(Cl)cc2)c1,-1%,.,.,-3%,7%
CCOC(=O)c1c(Nc2ccccc2OCCOC)n[nH]c1C,-5%,-6%,-11%,1%,21µM*
O=C(Nc1ccc(N2CCN(C(=O)c3ccco3)CC2)cc1)c1ccc(F)cc1,2%,-8%,0%,17%,21µM*
O=C(/C=C/c1cn(CC(O)CN2CCCCC2)c2ccccc12)c1cccs1 (centres undefined),21µM*,-26%,2%,23µM*,2%
O=c1c2ccccc2[nH]c(=S)n1CCN1CCCCC1,-19%,-5%,-16%,-2%,20%
c1ccc(COC(CN2CCCCCC2)CN2CCCCCC2)cc1,181%,-2%,1%,6%,?
COc1ccccc1NC(=S)NCCc1ccccc1,3%,?,6.3µM*,-4%,0%
